Measured values reported in PMC7862700, “An all-to-all approach to the identification of sequence-specific readers for epigenetic DNA modifications on cytosine”.

How the values were obtained:
Test in all cases: DAPPL (digital affinity profiling via proximity ligation, sequencing); 10 mM Tris-HCl pH 7.5, 50 mM NaCl, 1 mM DTT, 4% glycerol, room temperature, 30 min; GST-TFs on glutathione beads, 16-mer random dsDNA library, 0.1% formaldehyde crosslink after washing; high values mean tight binding
Details in all cases: protein: recombinant; tags: N-terminal GST; dsDNA, one strand shown
FLI1 = target: T1, FLI1 (Homo sapiens, UniProt Q01543 1-452)
T1 sequence: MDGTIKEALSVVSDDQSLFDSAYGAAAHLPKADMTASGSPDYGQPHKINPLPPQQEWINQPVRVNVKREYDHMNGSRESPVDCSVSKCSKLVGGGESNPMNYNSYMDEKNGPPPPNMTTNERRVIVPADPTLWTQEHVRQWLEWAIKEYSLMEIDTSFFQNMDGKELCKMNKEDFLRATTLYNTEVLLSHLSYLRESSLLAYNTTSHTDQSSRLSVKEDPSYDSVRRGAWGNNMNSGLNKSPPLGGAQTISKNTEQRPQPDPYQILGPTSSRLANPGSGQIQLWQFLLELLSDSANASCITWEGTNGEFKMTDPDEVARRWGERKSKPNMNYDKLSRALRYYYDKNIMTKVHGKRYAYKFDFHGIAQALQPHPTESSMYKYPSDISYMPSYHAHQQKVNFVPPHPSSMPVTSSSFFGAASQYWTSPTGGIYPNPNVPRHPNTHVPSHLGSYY
How it was run: (§1)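 Human transcription factors fused to GST were expressed in yeast, captured on glutathione beads, given DNA barcodes and pooled with a GST-only negative control. Pools were incubated with 200 nmole of a 16-mer random double-stranded DNA library in Tris/NaCl/DTT/glycerol buffer at room temperature for 30 min. They were then washed, crosslinked with 0.1% formaldehyde, proximity-ligated (BsaI/T4 ligase, 1 h, 37 °C), PCR-amplified and sequenced on an Illumina NextSeq500. Binding signal is each 6-mer's read frequency for a factor divided by its frequency for the GST control.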

ELK1 = target: T2, ELK1 (Homo sapiens, UniProt P19419 1-428)
T2 sequence: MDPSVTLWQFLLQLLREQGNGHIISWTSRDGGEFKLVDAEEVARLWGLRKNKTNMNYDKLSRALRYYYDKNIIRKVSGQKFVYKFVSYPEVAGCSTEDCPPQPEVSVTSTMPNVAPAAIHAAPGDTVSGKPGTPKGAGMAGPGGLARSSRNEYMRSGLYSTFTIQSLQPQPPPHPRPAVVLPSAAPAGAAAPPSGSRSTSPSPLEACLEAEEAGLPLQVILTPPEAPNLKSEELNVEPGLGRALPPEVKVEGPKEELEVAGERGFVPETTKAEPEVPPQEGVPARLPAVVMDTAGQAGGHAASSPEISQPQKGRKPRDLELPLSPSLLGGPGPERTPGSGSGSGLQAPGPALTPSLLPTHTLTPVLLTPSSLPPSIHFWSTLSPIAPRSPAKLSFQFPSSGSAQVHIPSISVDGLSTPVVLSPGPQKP
How it was run: as §1

GABPA = target: T3, GABPA (Homo sapiens, UniProt Q06546 1-454)
T3 sequence: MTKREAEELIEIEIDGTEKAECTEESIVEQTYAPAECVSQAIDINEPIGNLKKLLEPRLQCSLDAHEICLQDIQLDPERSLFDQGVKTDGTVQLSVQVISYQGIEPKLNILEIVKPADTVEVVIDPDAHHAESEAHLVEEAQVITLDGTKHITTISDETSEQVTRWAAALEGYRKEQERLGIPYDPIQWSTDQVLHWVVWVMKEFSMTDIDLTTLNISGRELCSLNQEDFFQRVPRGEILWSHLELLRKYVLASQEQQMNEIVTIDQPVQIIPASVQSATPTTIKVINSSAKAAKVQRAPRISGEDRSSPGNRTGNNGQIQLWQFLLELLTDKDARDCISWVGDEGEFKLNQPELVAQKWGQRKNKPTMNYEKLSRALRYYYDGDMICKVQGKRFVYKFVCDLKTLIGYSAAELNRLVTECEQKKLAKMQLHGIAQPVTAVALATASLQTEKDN
How it was run: as §1

ERG = target: T4, ERG (Homo sapiens, UniProt P11308 1-479)
T4 sequence: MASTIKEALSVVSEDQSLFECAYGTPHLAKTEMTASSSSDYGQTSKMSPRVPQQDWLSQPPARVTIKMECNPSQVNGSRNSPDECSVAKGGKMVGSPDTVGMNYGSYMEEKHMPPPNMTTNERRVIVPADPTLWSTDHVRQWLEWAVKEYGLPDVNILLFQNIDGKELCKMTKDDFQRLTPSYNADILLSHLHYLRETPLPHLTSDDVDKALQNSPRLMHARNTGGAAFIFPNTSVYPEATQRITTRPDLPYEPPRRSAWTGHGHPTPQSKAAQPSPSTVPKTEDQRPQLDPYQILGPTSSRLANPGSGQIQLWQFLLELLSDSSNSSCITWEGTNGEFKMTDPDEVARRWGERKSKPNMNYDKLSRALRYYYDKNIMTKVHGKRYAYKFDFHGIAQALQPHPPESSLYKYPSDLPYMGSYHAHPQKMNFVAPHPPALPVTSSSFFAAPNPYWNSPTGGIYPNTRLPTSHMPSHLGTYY
How it was run: as §1

ELF1 = ELF1 (Homo sapiens, UniProt P32519 1-619)
How it was run: as §1

EHF = target: T5, EHF (Homo sapiens, UniProt Q9NZC4 1-300)
T5 sequence: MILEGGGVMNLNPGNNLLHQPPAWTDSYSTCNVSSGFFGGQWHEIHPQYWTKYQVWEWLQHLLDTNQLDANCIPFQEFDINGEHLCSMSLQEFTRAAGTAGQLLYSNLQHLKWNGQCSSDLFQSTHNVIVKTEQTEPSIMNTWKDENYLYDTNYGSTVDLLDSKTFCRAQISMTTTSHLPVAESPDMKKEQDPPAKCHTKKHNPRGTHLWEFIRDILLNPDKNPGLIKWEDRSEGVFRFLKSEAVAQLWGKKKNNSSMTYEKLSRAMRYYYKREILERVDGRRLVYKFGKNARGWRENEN
How it was run: as §1

SPI1 = SPI1 (Homo sapiens, UniProt P17947 1-270)
How it was run: as §1

SPIB = SPIB (Homo sapiens, UniProt Q01892 1-262)
How it was run: as §1

ELK3 = target: T6, ELK3 (Homo sapiens, UniProt P41970 1-407)
T6 sequence: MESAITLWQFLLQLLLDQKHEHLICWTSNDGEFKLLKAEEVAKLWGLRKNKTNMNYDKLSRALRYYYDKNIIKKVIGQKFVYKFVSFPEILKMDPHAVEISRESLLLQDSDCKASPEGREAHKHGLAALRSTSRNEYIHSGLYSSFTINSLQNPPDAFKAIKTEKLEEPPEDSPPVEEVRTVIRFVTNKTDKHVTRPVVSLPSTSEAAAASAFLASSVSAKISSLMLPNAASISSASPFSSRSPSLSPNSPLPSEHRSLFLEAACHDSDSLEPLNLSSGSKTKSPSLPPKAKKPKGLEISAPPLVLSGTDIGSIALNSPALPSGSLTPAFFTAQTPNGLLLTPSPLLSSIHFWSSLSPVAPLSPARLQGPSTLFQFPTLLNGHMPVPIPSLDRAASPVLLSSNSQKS
How it was run: as §1

Sequence of SPIB (Q01892 whole entry): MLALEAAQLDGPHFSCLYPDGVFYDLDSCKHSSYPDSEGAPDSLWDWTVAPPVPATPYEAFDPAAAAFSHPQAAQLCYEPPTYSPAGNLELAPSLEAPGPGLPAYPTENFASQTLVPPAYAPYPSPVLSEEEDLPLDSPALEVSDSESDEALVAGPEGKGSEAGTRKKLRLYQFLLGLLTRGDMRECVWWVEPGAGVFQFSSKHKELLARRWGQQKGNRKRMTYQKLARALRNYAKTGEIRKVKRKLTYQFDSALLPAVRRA
Sequence of ELF1 (P32519 whole entry): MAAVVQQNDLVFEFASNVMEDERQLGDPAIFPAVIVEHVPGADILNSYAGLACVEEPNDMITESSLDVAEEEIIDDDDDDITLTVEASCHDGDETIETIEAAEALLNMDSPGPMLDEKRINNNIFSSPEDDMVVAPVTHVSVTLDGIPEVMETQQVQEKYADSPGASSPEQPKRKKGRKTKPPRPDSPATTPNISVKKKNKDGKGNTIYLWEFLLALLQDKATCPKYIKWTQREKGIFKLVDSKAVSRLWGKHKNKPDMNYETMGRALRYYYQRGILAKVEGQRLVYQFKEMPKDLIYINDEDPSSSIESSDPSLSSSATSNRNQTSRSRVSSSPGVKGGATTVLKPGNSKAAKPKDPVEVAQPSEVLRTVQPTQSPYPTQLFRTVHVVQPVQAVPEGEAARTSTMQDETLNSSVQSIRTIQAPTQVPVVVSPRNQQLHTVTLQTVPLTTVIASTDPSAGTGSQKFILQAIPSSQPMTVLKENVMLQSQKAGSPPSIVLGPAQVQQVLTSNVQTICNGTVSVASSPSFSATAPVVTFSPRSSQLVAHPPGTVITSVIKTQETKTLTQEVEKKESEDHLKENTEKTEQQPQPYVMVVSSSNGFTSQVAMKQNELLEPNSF

| Sequence | binding signal (FLI1) | binding signal (ELK1) | binding signal (GABPA) | binding signal (ERG) | binding signal (ELF1) | binding signal (EHF) | binding signal (SPI1) | binding signal (SPIB) | binding signal (ELK3) |
| --- | --- | --- | --- | --- | --- | --- | --- | --- | --- |
| CAAATT | 1.15 fold enrichment (6-mer frequency, TF over GST control) | 1.12 fold enrichment (6-mer frequency, TF over GST control) | 1.2 fold enrichment (6-mer frequency, TF over GST control) | 1.16 fold enrichment (6-mer frequency, TF over GST control) | 1.14 fold enrichment (6-mer frequency, TF over GST control) | 1.11 fold enrichment (6-mer frequency, TF over GST control) | 1.15 fold enrichment (6-mer frequency, TF over GST control) | 1.08 fold enrichment (6-mer frequency, TF over GST control) | 1.14 fold enrichment (6-mer frequency, TF over GST control) |
| AACAGG | 1.2 fold enrichment (6-mer frequency, TF over GST control) | 1.16 fold enrichment (6-mer frequency, TF over GST control) | 1.13 fold enrichment (6-mer frequency, TF over GST control) | 1.23 fold enrichment (6-mer frequency, TF over GST control) | 1.08 fold enrichment (6-mer frequency, TF over GST control) | 1.18 fold enrichment (6-mer frequency, TF over GST control) | 1.43 fold enrichment (6-mer frequency, TF over GST control) | 1.16 fold enrichment (6-mer frequency, TF over GST control) | 1.11 fold enrichment (6-mer frequency, TF over GST control) |
| TAAAGA | 1.11 fold enrichment (6-mer frequency, TF over GST control) | 1.04 fold enrichment (6-mer frequency, TF over GST control) | 1.14 fold enrichment (6-mer frequency, TF over GST control) | 1.14 fold enrichment (6-mer frequency, TF over GST control) | 1.14 fold enrichment (6-mer frequency, TF over GST control) | 1.07 fold enrichment (6-mer frequency, TF over GST control) | 1.12 fold enrichment (6-mer frequency, TF over GST control) | 1.11 fold enrichment (6-mer frequency, TF over GST control) | 1.07 fold enrichment (6-mer frequency, TF over GST control) |
| GGTCCC | 1.13 fold enrichment (6-mer frequency, TF over GST control) | 1.21 fold enrichment (6-mer frequency, TF over GST control) | 1.16 fold enrichment (6-mer frequency, TF over GST control) | 1.21 fold enrichment (6-mer frequency, TF over GST control) | 1.17 fold enrichment (6-mer frequency, TF over GST control) | 1.19 fold enrichment (6-mer frequency, TF over GST control) | 1.1 fold enrichment (6-mer frequency, TF over GST control) | 1.31 fold enrichment (6-mer frequency, TF over GST control) | 1.16 fold enrichment (6-mer frequency, TF over GST control) |
| TAAATC | 1.15 fold enrichment (6-mer frequency, TF over GST control) | 1.28 fold enrichment (6-mer frequency, TF over GST control) | 1.24 fold enrichment (6-mer frequency, TF over GST control) | 1.2 fold enrichment (6-mer frequency, TF over GST control) | 1.23 fold enrichment (6-mer frequency, TF over GST control) | 1.17 fold enrichment (6-mer frequency, TF over GST control) | 1.21 fold enrichment (6-mer frequency, TF over GST control) | 1.12 fold enrichment (6-mer frequency, TF over GST control) | 1.35 fold enrichment (6-mer frequency, TF over GST control) |
| GCGCCT | 1.09 fold enrichment (6-mer frequency, TF over GST control) | 1.19 fold enrichment (6-mer frequency, TF over GST control) | 1.11 fold enrichment (6-mer frequency, TF over GST control) | 1.04 fold enrichment (6-mer frequency, TF over GST control) | 1.1 fold enrichment (6-mer frequency, TF over GST control) | 1.05 fold enrichment (6-mer frequency, TF over GST control) | 1.12 fold enrichment (6-mer frequency, TF over GST control) | 1.16 fold enrichment (6-mer frequency, TF over GST control) | 1.05 fold enrichment (6-mer frequency, TF over GST control) |
| GTTTCA | 1.34 fold enrichment (6-mer frequency, TF over GST control) | 1.27 fold enrichment (6-mer frequency, TF over GST control) | 1.35 fold enrichment (6-mer frequency, TF over GST control) | 1.3 fold enrichment (6-mer frequency, TF over GST control) | 1.4 fold enrichment (6-mer frequency, TF over GST control) | 1.3 fold enrichment (6-mer frequency, TF over GST control) | 1.32 fold enrichment (6-mer frequency, TF over GST control) | 1.24 fold enrichment (6-mer frequency, TF over GST control) | 1.44 fold enrichment (6-mer frequency, TF over GST control) |
